Assay results taken from publication PMC7862700, “An all-to-all approach to the identification of sequence-specific readers for epigenetic DNA modifications on cytosine”.

How the values were obtained:
Assay in all cases: DAPPL (digital affinity profiling via proximity ligation, sequencing); 10 mM Tris-HCl pH 7.5, 50 mM NaCl, 1 mM DTT, 4% glycerol, room temperature, 30 min; GST-TFs on glutathione beads, 16-mer random dsDNA library, 0.1% formaldehyde crosslink after washing; high values mean tight binding
[1] = molecular target: T1, FEV (Homo sapiens, UniProt Q99581 1-238); details: protein: recombinant; tags: N-terminal GST; dsDNA, one strand shown
T1 sequence: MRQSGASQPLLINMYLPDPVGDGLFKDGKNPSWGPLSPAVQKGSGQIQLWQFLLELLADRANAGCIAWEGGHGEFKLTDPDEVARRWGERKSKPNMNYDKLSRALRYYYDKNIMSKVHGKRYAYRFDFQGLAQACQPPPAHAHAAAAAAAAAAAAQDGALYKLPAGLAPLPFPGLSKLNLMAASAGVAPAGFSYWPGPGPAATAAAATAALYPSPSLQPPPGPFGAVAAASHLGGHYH
In short: (§1)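 After expression in yeast as GST fusions, human transcription factors were bound to glutathione beads, DNA-barcoded and mixed with a tag-only sample. The pools were incubated with 200 nmole of a 16-mer random double-stranded DNA library in Tris/NaCl/DTT/glycerol buffer (30 min, room temperature), washed and crosslinked with 0.1% formaldehyde. Proximity ligation with BsaI/T4 ligase ran for 1 h at 37 °C, before PCR amplification and sequencing on an Illumina NextSeq500. Binding signal is a hexamer's read frequency for a factor divided by its frequency for the tag-only sample.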

[2] = molecular target: ETV5 (Homo sapiens, UniProt P41161 1-510); details: protein: recombinant; tags: N-terminal GST; dsDNA, one strand shown
In short: as §1

[3] = molecular target: HSF1 (Homo sapiens, UniProt Q00613 1-529); details: protein: recombinant; tags: N-terminal GST; chain copies: 3; dsDNA, one strand shown
In short: as §1

[4] = molecular target: T2, SPIC (Homo sapiens, UniProt Q8N5J4 1-248); details: protein: recombinant; tags: N-terminal GST; dsDNA, one strand shown
T2 sequence: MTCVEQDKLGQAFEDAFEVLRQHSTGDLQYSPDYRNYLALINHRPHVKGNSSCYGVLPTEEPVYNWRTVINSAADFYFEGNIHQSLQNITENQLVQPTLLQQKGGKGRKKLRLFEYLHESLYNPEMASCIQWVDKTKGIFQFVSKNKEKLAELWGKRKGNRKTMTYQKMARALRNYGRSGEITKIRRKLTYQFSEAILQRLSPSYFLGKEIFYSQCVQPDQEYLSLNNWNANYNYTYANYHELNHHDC
In short: as §1

[5] = molecular target: ELF4 (Homo sapiens, UniProt Q99607 1-663); details: protein: recombinant; tags: N-terminal GST; dsDNA, one strand shown
In short: as §1

[6] = molecular target: T3, ELK4 (Homo sapiens, UniProt P28324-2 1-405); details: protein: recombinant; tags: N-terminal GST; dsDNA, one strand shown
T3 sequence: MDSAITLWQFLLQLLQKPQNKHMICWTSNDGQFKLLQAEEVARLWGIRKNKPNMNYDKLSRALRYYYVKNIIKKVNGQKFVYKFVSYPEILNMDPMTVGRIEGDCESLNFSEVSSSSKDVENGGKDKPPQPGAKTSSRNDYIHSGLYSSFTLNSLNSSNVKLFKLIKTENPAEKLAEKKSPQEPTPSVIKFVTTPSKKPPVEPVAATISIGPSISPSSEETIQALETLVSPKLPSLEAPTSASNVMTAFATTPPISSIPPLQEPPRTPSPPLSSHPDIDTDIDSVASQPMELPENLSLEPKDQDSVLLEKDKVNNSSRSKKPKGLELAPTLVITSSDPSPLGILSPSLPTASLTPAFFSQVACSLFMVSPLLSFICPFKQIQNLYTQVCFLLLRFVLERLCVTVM
In short: as §1

[7] = molecular target: T4, ETV2 (Homo sapiens, UniProt O00321 1-342); details: protein: recombinant; tags: N-terminal GST; dsDNA, one strand shown
T4 sequence: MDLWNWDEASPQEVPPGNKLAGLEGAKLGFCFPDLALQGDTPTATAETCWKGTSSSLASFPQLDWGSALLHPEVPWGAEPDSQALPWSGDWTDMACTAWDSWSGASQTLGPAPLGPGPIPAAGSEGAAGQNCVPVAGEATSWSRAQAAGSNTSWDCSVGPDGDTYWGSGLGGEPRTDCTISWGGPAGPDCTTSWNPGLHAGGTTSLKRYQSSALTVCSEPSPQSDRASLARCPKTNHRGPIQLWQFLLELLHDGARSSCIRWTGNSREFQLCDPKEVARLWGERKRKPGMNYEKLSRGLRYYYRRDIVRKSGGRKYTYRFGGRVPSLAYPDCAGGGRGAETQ
In short: as §1

[8] = molecular target: T5, ELF3 (Homo sapiens, UniProt P78545 1-371); details: protein: recombinant; tags: N-terminal GST; dsDNA, one strand shown
T5 sequence: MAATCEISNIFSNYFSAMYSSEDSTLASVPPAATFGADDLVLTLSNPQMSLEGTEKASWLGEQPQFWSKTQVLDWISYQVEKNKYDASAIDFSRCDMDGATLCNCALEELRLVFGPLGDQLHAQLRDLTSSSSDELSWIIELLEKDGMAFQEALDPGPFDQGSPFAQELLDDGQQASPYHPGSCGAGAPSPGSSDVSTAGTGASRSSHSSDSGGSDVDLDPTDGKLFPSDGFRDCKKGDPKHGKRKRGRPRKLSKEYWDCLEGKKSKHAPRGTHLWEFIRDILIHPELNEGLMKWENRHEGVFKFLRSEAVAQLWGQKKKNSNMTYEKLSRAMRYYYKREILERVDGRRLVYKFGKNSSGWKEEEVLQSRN
In short: as §1

[9] = molecular target: CRX (Homo sapiens, UniProt O43186 1-299); details: protein: recombinant; tags: N-terminal GST; dsDNA, one strand shown
In short: as §1

CRX, sequence (O43186 whole entry): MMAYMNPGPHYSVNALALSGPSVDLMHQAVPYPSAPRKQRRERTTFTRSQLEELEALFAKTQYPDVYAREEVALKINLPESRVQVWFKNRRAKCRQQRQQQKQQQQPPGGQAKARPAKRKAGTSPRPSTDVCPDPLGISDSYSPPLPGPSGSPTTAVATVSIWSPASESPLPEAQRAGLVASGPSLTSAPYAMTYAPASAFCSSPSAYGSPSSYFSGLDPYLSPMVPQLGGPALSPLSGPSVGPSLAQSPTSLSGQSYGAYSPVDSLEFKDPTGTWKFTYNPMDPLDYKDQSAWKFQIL
ETV5, sequence (P41161 whole entry): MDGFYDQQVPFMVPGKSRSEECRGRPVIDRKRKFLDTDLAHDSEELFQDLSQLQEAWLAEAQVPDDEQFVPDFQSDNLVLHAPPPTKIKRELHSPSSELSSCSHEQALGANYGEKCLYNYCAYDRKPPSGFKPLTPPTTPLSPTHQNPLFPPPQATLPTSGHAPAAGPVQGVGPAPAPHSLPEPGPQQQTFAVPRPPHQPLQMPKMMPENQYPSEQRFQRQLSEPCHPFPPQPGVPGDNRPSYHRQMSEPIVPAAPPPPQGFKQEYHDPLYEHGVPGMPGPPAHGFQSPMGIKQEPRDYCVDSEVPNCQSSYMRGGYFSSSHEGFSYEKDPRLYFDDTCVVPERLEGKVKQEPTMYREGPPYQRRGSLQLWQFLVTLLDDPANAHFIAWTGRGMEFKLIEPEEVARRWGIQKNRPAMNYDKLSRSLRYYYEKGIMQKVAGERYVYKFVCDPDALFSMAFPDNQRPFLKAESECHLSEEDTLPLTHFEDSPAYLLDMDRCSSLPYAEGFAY
HSF1, sequence (Q00613 whole entry): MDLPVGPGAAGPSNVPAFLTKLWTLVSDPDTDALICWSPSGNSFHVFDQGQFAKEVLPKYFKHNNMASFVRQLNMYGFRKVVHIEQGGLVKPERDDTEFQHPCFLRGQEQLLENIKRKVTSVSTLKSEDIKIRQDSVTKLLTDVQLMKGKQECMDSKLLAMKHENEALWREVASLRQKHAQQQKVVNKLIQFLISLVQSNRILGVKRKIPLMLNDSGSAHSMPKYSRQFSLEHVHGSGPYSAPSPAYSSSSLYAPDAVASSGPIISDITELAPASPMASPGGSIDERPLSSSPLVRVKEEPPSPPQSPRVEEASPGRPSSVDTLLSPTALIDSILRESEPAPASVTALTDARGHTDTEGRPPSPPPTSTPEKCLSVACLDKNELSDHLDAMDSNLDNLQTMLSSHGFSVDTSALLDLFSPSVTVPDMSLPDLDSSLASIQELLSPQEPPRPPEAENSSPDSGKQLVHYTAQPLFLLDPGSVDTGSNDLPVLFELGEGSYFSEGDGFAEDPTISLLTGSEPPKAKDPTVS
ELF4, sequence (Q99607 whole entry): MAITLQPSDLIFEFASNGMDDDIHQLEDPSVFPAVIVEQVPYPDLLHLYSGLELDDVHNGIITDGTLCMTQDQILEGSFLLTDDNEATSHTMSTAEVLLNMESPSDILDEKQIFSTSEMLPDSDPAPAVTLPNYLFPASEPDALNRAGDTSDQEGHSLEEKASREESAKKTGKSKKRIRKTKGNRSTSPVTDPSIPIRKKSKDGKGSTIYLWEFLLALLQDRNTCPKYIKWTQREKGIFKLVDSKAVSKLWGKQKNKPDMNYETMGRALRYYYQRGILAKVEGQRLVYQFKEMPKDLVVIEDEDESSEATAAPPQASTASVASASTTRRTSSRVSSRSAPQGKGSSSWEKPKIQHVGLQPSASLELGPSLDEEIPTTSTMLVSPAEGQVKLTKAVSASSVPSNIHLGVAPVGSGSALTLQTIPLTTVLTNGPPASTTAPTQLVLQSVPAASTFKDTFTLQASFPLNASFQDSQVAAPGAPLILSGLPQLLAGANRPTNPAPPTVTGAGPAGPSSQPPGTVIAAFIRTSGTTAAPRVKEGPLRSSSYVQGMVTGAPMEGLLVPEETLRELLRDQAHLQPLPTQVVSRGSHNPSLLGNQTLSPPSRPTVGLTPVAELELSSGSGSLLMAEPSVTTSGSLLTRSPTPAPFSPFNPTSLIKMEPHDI

TCGACC
binding signal [1]: 1.32 fold enrichment (6-mer frequency, TF over GST control)
binding signal [2]: 1.27 fold enrichment (6-mer frequency, TF over GST control)
binding signal [3]: 1.23 fold enrichment (6-mer frequency, TF over GST control)
binding signal [4]: 1.17 fold enrichment (6-mer frequency, TF over GST control)
binding signal [5]: 1.39 fold enrichment (6-mer frequency, TF over GST control)
binding signal [6]: 1.11 fold enrichment (6-mer frequency, TF over GST control)
binding signal [7]: 1.35 fold enrichment (6-mer frequency, TF over GST control)
binding signal [8]: 1.23 fold enrichment (6-mer frequency, TF over GST control)
binding signal [9]: 1.11 fold enrichment (6-mer frequency, TF over GST control)
